This is an account of results in article PMC5540273 (PLoS ONE, 2017).

Structures are written as SMILES.
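Further: KINOMEscan kinase panel screen.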

This test relates to T1, PFTK1.
T1 construct: gene CDK14
The note with it: concentration: 1 μM,replicates: in singlicate; n = 1.
In the case of `CCn1c(-c2nonc2N)nc2c(C#CC(C)(C)O)nc(OCCN)cc21.Cl.Cl` [GSK902056], the “%Inh” value came out at 0%.
On to `COc1ccc(C[C@@H](CN)NC(=O)c2cc(Br)c(-c3ccnc4[nH]ccc34)s2)cc1.Cl.Cl` [GSK1389063], for which the “%Inh” value is reported as 16%.
As to `Cc1ccc2c(-c3ccncc3)c(-c3ccc(F)cc3)nn2c1.Cl` [GW461484], the “%Inh” value is 0%.
As to `Cl.Cl.NC[C@H](Cc1ccc(C(F)(F)F)cc1)NC(=O)c1cc(Br)c(-c2ccnc3[nH]ccc23)s1` [GSK1487252], the “%Inh” value turned out to be 0%.
The value for `O=C(NCCCN1CCOC1=O)c1cnc(NCc2cc(Cl)ccc2Cl)nc1NC1CCCC1` was 7%; that for `C=CC(=O)Nc1cc2c(Nc3ccc(F)c(Cl)c3)ncnc2cc1OCCCN1CCOCC1` [GW781483] was 0%; that for `NC(=O)c1cc(-c2ccccc2)cc2c(C3CCNCC3)c[nH]c12` [GSK301362] was 17%.
As for `C[C@@H]1CCN(C(=O)CC#N)C[C@@H]1N(C)c1ncnc2[nH]ccc12`, the figure is 21%.
The value for `Cc1occc1-c1nc(N)c(OC[C@@H](N)Cc2c[nH]c3ccccc23)cc1-c1cc2c(C)n[nH]c2cn1` [GSK1660450] was 45%; that for `C[C@H]1Oc2cc(cnc2N)-c2c(nn(C)c2C#N)CN(C)C(=O)c2ccc(F)cc21` was 12%; that for `CN(C)CC(O)COc1ccc(Nc2nccc(-c3cnn4nc(N5CCOCC5)ccc34)n2)cc1` (stereo not drawn) [GW767488] was 46%.
Turning to `CCN(CC)CCCCNc1ncc2cc(-c3c(Cl)cccc3Cl)c(NC(=O)NC(C)(C)C)nc2n1`, the “%Inh” value was found to be 0%.
